Compound activity from PubChem BioAssay.
FLuc modulator: counter-screen for miR-21 project: firefly luciferase inhibitors or activators. purified FLuc, Km substrates, luminescence inhibition. AID 588342. hit rate 6.9% among 360,000. P08659. Potency, µM (highest dose often 57.5 µM), inactives show at the highest dose activity change, negative = inhibition, hits mostly inhibitors;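 also: plate controls were vehicle for no effect and reference inhibitor for full effect; nearly all actives have a fitted effect of over 55% in size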
Target sequence (P08659 whole entry, looked up): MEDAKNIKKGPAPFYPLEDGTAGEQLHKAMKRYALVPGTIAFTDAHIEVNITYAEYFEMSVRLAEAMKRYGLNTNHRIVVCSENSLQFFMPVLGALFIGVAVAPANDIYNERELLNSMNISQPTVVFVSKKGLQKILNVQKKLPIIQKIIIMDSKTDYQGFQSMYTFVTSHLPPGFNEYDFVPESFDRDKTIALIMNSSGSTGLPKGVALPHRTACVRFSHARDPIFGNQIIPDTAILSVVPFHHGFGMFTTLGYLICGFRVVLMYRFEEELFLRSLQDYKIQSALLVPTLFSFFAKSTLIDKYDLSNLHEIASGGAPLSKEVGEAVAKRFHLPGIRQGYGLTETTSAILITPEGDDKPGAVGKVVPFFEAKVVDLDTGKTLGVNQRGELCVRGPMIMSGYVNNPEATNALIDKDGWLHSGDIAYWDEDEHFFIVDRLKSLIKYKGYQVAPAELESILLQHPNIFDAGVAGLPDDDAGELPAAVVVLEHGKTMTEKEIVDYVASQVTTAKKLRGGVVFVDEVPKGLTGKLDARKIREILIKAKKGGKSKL
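Purified P. pyralis luciferase (10nM final) with 10uM D-luciferin and 10uM ATP (Km levels) in 50mM Tris acetate pH 7.5, 10mM Mg acetate, 0.01% Tween-20, 0.05% BSA; qHTS 6-point titration, ~60 µM downward; luminescence read.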
SMN2 splice enh: enhancers of SMN2 splice variant expression | AID 1458 | hit rate 2.8% among 210,000 | Potency, µM (doses to about 46.1 µM), without a hit: at the highest dose activity change, positive = activation, hits mostly activators | HEK293 SMN2-luciferase splicing reporter, luminescence, 30-36 h; also: % of control where 0% means no effect; nearly all actives have a fitted effect of over 55% in size
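qHTS luciferase splicing reporter: luminescence rises when SMN2 exon 7 is included in transfected HEK293 cells. Compound exposure lasted 30-36 h at 37C, with 4.5 mM final sodium butyrate as control, followed by a ONE-Glo read.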
ELG1 genotox: genotoxicity induction in ELG1-luciferase HEK293T cells; Potency, µM (doses to about 46 µM), for the others: at the top dose activity change, positive = activation, hits mostly activators; HEK293T ELG1-luciferase reporter, luminescence, 16 h; hit rate 1.3% among 330,000; also: % of control where 0% means no effect; nearly all actives have a fitted effect of over 60% in size
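Reporter readout depends on ELG1 protein level, which increases with genetic stress. After 16 hr compound exposure at 37 °C, luciferase activity was quantified using ONE-Glo.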
NPC1 prom act: activators of NPC1 promoter; Huh7 NPC1 promoter luciferase reporter, 24 h; Potency, µM (top dose mostly 9.22 µM), inactives show at the top dose activation, hits mostly activators; hit rate 2.4% among 320,000; also: % of control where 0% means no effect; nearly all actives have a fitted effect of over 60% in size
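NPC1 promoter–luciferase Huh7 cells; 24 h compound; luminescence.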
ELG1 repair inh: ELG1-dependent DNA repair inhibition; HEK293T ELG1-luciferase reporter, luminescence, 16 h; DNA damage induced by 5-fluorouridine; Potency, µM (highest dose often 46.1 µM), without a hit: at the highest dose activity change, negative = inhibition, usual class: inhibitors; hit rate 2.3% among 330,000; AID 504467; also: % is scaled to controls: 0 for no effect and ±100 for the full control effect; nearly all actives have a fitted effect of over 55% in size
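Reporter activity after DNA damage by 5-fluorouridine is monitored. Compound-treated cells incubate 16 hr at 37 °C, then ONE-Glo is added for 30 min before luminescence reading.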
Rab9 promoter act: Rab9 promoter activation; Huh7 Rab9 promoter-luciferase reporter, luminescence, 24 h; Potency, µM (highest dose often 9.22 µM), for inactives: top-dose activation, negative = inhibition, hits mostly activators; hit rate 2.8% among 320,000; AID 485297; also: % of control where 0% means no effect; nearly all actives have a fitted effect of over 60% in size
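Stable Rab9-luc Huh7, 1500 cells/well, 2 h settle; cmpd in DMSO, 24 h, 37 °C/5% CO2; luciferase reagent 10 min RT; luminescence.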
* = called active by the depositor; ? = inconclusive; / = no result given; ! = a repeat was not active; [ ] = remark or other dose. This is a sample that favours compounds with a hit; in the whole collection about 9.2% have one here. Calls follow the shape of the dose curve; as a rule, active = well fitted curve in the direction sought with a large enough effect; inconclusive = small, poorly fitted or top-dose-only effect, or another doubt; inactive = no such curve, though single readings can be large; an effect the other way counts as inactive or inconclusive. Potency is read from the fitted curve at half-maximal effect.

SMILES	FLuc modulator	SMN2 splice enh	ELG1 genotox	NPC1 prom act	ELG1 repair inh	Rab9 promoter act
CCN(CC)c1ccc(/C=C2/SC(=O)N(C(C)C)C2=O)o1	21µM*	21%	-13%	26%	?	24%
O=C(c1ccc2c(c1)N(Cc1ccccc1)C(=O)c1ccccc1S2(=O)=O)N1CCc2ccccc21	-3%	-11%	/	/	/	/
N#CCC(=O)Nc1nc(-c2ccc3c(c2)OCCO3)cs1	7.6µM*	13µM*	?	?	?	3.5µM*
Cc1ccc(C(=O)Nc2ccc(C(=O)N/N=C/c3ccc(C)o3)cc2)cc1	?	/	0%	14%	?	28%
Cc1ccccc1Nc1nc(N)nc(COC(=O)c2ccc(O)cc2)n1	-11%	16%	2%	-2%	?	16%
C/C(=N\Nc1ccc(Cl)cc1)c1ccncc1	?	/	6%	-2%	?	4%
C/C(=N/N=C1\SCC(=O)N1c1ccccc1)c1ccc(C)cc1	-1%	/	-3%	-2%	0%	-4%
Cc1ccc(C)c(N2CCN(CCCNC(=O)Cn3ncc4c5ccccc5n(C)c4c3=O)CC2)c1	-1%	-9%	/	/	/	/
COc1ccccc1NC(=O)COC(=O)c1ccc([N+](=O)[O-])s1	-13%	8%	0%	-3%	6%	-2%
COc1ccc(-c2cn3c(C)c(C(=O)N4CCN(c5ccc(F)cc5)CC4)sc3n2)cc1	?	-34%	13%	1%	0%	-8%
CC(C)Sc1ncc(Cl)c(C(=O)Nc2ccc(S(=O)(=O)N3CCCCC3C)cc2)n1 (centres undefined)	1%	46%	/	/	/	/
CC(/C=C/c1ccccc1)=N/NC(=O)c1cc([N+](=O)[O-])cc([N+](=O)[O-])c1	2%	-80%	15%	-23%	-21%	-31%
CCn1c(C)nc2cc(C(=O)NN=C(C)c3ccc(C#N)cc3)ccc21	/	/	-2%	/	-14%	/
Cn1c(=O)c(=O)n(C)c2cc(S(=O)(=O)N3CCC(Cc4ccccc4)CC3)ccc21	8%	19%	1%	-4%	3%	5%
CCOCCCNC(=O)c1ccc2c(=O)n(CCc3ccc(OC)c(OC)c3)c(=O)[nH]c2c1	-3%	/	/	/	/	/
O=C(CNc1ccc(F)cc1Cl)Nc1cccc(S(=O)(=O)N2CCCCC2)c1	11µM*	/	-4%	-5%	-28%	-3%
COc1ccc(-n2nc(C(=O)NCC(=O)N3CCC(C(N)=O)CC3)c3ccccc3c2=O)cc1	11µM*	/	?	9%	9%	8%
COc1ccc(Cc2nc3ccc(C(=O)NCC(C)(C)OC)cc3o2)cc1	19µM*	/	?	3.5µM*	?	3.5µM*
Cc1cccc(C(=O)N2CCCCCC2)c1	-2%	-10%	2%	2%	3%	8%
CC(C)C(=O)Nc1nc(-c2ccc3c(c2)CCN3C(=O)C2CC2)cs1	15µM*	/	4%	?	30%	?
COc1ccccc1C(=O)Nc1ccc(OCC(=O)N2CC(C)OC(C)C2)cc1 (centres undefined)	5.4µM*	/	9%	0%	?	-5%
CCCN(CC(=O)Nc1ccccc1C)C(=O)C1CCN(c2ncnc3sc(C)c(C)c23)CC1	4%	/	-13%	-2%	9.2µM*	-11%
CCOc1cccc(C(=O)Nc2ccncc2)c1	-14%	-11%	-5%	-4%	?	-14%
COc1ccc(-c2[nH]ncc2/C=N\NC(=O)c2cccs2)cc1OC	19µM*	/	1%	1%	0%	-3%
COc1ccc(-c2c(O)c3c(OC)c4c(cc3oc2=O)OC(C)(C)CC4)cc1	/	-8%	/	/	/	/
SMILES	FLuc modulator	SMN2 splice enh	ELG1 genotox	NPC1 prom act	ELG1 repair inh	Rab9 promoter act
C/C(=N\Nc1nc2ccccc2c(=O)n1O)c1ccco1	11µM*	/	?	30%	?	3.2µM*
CCN(CC)c1ccc(C=Nc2ccccc2C)c(O)c1	1.3µM*	27%	5%	?	10%	?
COc1ccccc1NC(=O)c1ccc(Br)o1	-14%	27%	?	1%	?	-5%
COc1ccc(N2CCN(C(=O)CSc3nnc(-c4cc5ccccc5cc4O)n3C)CC2)cc1	-5%	-53%	-20%	-4%	11µM*	-3%
O=C(Nc1cccc(NC(=O)c2ccc(Cl)cc2Cl)c1)c1cccnc1	13µM*	/	-9%	-5%	-30%	-5%
COc1ccc(-c2nc3ccc(N4CCN(C)CC4)cc3c(=O)[nH]2)cc1	15µM*	49%	?	22%	9%	28%
CC(=O)CSc1nnc2c3ccccc3nc(C(C)(C)C)n12	0%	?	?	0%	2%	-5%
Cc1nnc(-c2ccccc2)o1	0%	/	3%	0%	7%	1%
CCCC(CCC)C(=O)Nc1cccc(-c2cn3cccnc3n2)c1	-1%	/	/	/	/	/
CS(=O)(=O)c1nsc2nc(=O)c(/C=C3\C=Nc4ccccc43)c(N)n12	15µM*	3%	4%	-1%	-4%	1%
CCCCc1nc2cc(C(=O)N3CCCC(COC)C3)ccc2o1 (centres undefined)	17µM*	/	?	4µM*	?	4µM*
CCOc1ccc2nc(N3CCCC(C(=O)NC4CCCC4)C3)sc2c1 (centres undefined)	3µM*	/	-6%	?	10%	?
CC(=Nc1cccc(O)c1)c1sc2ccccc2c1O	1.7µM*	18µM*	1.6µM*	29%	?	?
Cc1cccc(NC(=S)NNC(=O)c2csc(C)c2)c1	8.5µM*	/	14%	14%	?	?
O=C(CSc1nc2ccccc2n1Cc1cccc(F)c1)N1CCN(c2ccc(F)cc2)CC1	-2%	2%	/	/	/	/
CC1(C)CC(=O)C2=C(C1)NC1=C(C(=O)c3ccccc31)C2c1cc([N+](=O)[O-])ccc1O (centres undefined)	?	/	1%	4%	?	-1%
CCOc1cc(/C=C2\C(=O)N(c3nc(-c4ccc(Br)cc4)cs3)N=C2c2ccccc2)ccc1O	1%	-42%	0%	-8%	?	-4%
Cc1c(C=O)c2cc(OCc3ccccc3)ccc2n1C	15µM*	/	?	?	?	4µM*
Cc1cc(C)c(/C=C/c2onc(C)c2S(=O)(=O)N2CCC(C(=O)N3CCN(c4ccccc4)CC3)CC2)c(C)c1	5%	/	/	/	/	/
CCCCn1cc(S(=O)(=O)c2ccc(CC)cc2)c(=O)c2cc(F)c(N3CCCC(C)C3)cc21 (centres undefined)	-4%	/	/	/	/	/
CCCc1cc(=O)n(-c2nc3ccccc3s2)[nH]1	?	/	-9%	-1%	21µM*	-5%
